Test results published in PubChem BioAssay (EPA / NIEHS).
Inconclusive results are not listed. Activity calls are given as the source filed them. The calls were made as follows, unless noted: active = hit-call score of the fitted dose curve at least 0.9, where 1 is the maximum; inconclusive = response in the unintended direction; inactive = score below 0.9.

Experiments:
[1] = target: Bile acid receptor (Homo sapiens) (UniProt Q96RI1); test: ATG_IR1_CIS: Attagene CIS-FACTORIAL HepG2 Assay for human Nuclear Receptor Subfamily 1 Group H Member 4 (NR1H4), IR1 submotif (AID 2282946; active = hit-call score of the fitted dose curve at least 0.9, where 1 is the maximum; inactive = score below 0.9); settings: IR1 reporter transcription, actives raise or lower the signal
Bile acid receptor (Homo sapiens), sequence (Q96RI1 whole entry, looked up): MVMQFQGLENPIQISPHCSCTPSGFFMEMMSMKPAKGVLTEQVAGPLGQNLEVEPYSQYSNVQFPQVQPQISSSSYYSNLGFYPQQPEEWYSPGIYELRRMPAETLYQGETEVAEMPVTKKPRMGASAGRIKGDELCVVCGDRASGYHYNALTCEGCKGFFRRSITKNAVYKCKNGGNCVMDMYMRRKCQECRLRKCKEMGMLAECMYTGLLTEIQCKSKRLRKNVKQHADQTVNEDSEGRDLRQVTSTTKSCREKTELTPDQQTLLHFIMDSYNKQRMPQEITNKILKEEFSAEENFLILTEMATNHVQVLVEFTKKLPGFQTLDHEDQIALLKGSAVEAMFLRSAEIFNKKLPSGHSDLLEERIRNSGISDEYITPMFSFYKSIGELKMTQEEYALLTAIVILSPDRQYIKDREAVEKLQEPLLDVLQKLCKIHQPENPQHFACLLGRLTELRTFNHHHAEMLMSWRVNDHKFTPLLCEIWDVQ
Outline: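 HepG2 cells transiently transfected with multiplexed cis-element reporter units read endogenous transcription factor activity. After 24 h compound exposure, reporter mRNA was quantified by RT-PCR, fluorescent labelling, HpaI digestion and capillary electrophoresis; bidirectional fitting versus DMSO baseline.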

[2] = ATG_M_19_TRANS: Attagene TRANS-FACTORIAL HepG2 Assay for M19 Transcription Factor (Internal Marker) (AID 2282974); settings: HepG2 Attagene TRANS-FACTORIAL M19 internal marker reporter
Outline: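 Background-control readout: after 24 h chemical exposure of transfected HepG2 carrying GAL4-driven reporter units, RNA was reverse-transcribed, amplified, fluorescently labeled and sized by capillary electrophoresis; gain-of-signal fit against DMSO.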

[3] = ATG_GAL4_TRANS: Attagene TRANS-FACTORIAL HepG2 Assay for GAL4 (Internal Marker) (AID 2282976); settings: HepG2 Attagene TRANS GAL4 internal marker reporter
Outline: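 HepG2 cells transiently transfected with multiplexed GAL4-UAS reporter constructs were dosed for 24 h. Reporter mRNA was measured by RT-PCR, 6-FAM primer extension, HpaI digestion and capillary electrophoresis, and gain of signal was fitted relative to DMSO.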

[4] = target: human Peroxisome Proliferator-activated Receptor delta (PPARd), PPARD (gene 5467) (UniProt Q03181); test: ATG_PPARd_TRANS: Attagene TRANS-FACTORIAL HepG2 Assay for human Peroxisome Proliferator-activated Receptor delta (PPARd) (AID 2283002)
human Peroxisome Proliferator-activated Receptor delta (PPARd), PPARD (gene 5467), sequence (Q03181 whole entry, looked up, the tested form may be a part): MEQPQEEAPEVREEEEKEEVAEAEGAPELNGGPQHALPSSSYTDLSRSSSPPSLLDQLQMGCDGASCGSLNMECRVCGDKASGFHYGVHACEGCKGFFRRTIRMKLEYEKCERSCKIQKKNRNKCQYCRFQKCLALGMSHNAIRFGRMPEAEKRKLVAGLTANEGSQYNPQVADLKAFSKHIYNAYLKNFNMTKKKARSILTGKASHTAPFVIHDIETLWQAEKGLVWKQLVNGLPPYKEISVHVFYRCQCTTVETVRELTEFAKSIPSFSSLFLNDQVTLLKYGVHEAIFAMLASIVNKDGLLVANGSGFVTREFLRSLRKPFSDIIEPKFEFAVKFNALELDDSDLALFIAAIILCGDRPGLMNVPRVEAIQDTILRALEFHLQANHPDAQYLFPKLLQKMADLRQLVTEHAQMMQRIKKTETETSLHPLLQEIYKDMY
Outline: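 Transient HepG2 transfection (multiple GAL4-UAS RTUs, chimeric receptor-Gal4); 24 h dosing; total RNA → oligo(dT) RT → PCR → 6-FAM primer extension → HpaI cut → CE. Positive direction vs DMSO.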

[5] = target: human Retinoid X Receptor beta (RXRb), RXRB (gene 6257) (UniProt P28702); test: ATG_RXRb_TRANS: Attagene TRANS-FACTORIAL HepG2 Assay for human Retinoid X Receptor beta (RXRb) (AID 2283013)
human Retinoid X Receptor beta (RXRb), RXRB (gene 6257), sequence (P28702 whole entry, looked up, the tested form may be a part): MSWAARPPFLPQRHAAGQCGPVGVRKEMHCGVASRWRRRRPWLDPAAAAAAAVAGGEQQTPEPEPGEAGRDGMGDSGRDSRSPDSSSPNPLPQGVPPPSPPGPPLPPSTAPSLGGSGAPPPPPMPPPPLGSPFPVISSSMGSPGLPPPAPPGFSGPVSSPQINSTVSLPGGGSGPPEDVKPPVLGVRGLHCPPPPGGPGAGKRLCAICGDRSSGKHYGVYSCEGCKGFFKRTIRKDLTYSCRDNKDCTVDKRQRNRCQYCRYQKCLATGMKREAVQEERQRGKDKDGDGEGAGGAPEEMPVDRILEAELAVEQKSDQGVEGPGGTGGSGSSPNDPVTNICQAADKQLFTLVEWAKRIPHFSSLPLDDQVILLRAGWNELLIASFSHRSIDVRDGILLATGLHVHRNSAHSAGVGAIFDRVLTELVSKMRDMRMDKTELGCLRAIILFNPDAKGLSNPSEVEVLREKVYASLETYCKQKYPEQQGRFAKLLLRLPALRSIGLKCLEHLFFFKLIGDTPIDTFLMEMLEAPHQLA
Outline: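 Readout is reporter transcript induction after 24 h dosing. It is measured by RT-PCR of total RNA followed by fluorescent capillary electrophoresis. HepG2 liver cells carry transfected multiple reporter units driven by an exogenous RXRb-Gal4 fusion; activity is relative to DMSO.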

[6] = target: human Vitamin D Receptor (VDR), VDR (gene 7421) (UniProt P11473); test: ATG_VDR_TRANS: Attagene TRANS-FACTORIAL HepG2 Assay for human Vitamin D Receptor (VDR) (AID 2283022)
human Vitamin D Receptor (VDR), VDR (gene 7421), sequence (P11473 whole entry, looked up, the tested form may be a part): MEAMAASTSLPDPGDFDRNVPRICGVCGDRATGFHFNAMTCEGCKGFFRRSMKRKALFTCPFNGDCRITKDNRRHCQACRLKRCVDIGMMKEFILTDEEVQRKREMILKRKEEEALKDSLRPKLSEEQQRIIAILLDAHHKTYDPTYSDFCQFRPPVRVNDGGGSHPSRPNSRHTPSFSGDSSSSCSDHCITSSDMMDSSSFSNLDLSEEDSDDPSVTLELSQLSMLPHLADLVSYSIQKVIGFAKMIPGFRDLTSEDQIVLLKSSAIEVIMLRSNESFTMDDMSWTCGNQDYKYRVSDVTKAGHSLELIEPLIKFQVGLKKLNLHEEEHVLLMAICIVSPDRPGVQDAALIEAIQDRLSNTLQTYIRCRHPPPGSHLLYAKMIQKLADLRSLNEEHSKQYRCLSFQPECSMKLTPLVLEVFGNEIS
Outline: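 HepG2 cells were transiently transfected with multiple GAL4-UAS reporter units, so signal reflects exogenous chimeric receptor-Gal4 activity. After 24 h compound exposure, reporter mRNA was measured by RT-PCR, fluorescent labelling and capillary electrophoresis, fitted for gain of signal versus DMSO.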

[7] = CCTE_Harrill_HTTr_Apoptosis_MCF7: CCTE's 6-hour Apoptosis Assessment for the High-Throughput Transcriptomics (HTTr) Platform, in MCF-7 cells cultured in DMEM + 10% fetal bovine serum, Harrill Lab (AID 2284011; active = hit-call score of the fitted dose curve at least 0.9, where 1 is the maximum; inactive = score below 0.9)
Outline: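 MCF-7 cells in DMEM + 10% fetal bovine serum were exposed to chemicals for 6 hours over an eight-point dilution series. Caspase-3/7 activation was imaged by high content imaging with CellEvent Caspase 3/7 Green; bidirectional fitting used DMSO as baseline.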

[8] = target: Nuclear receptor subfamily 1 group I member 3 (Homo sapiens) (UniProt Q14994); test: ATG_CAR_TRANS: Attagene TRANS-FACTORIAL HepG2 Assay for human Constitutive Androstane Receptor (CAR) (AID 2282969); settings: HepG2 Attagene TRANS-FACTORIAL CAR reporter;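 also: activators raise reporter mRNA above DMSO so AC50 marks induction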
Outline: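 Signal is reporter mRNA induction relative to DMSO, measured 24 h after dosing by RT-PCR with fluorescent primer extension and capillary electrophoresis. Human HepG2 liver cells carried transiently transfected chimeric NR-Gal4/GAL4-UAS reporter constructs.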

[9] = target: human Thyroid Receptor alpha (THRa1), THRA (gene 7067) (UniProt P10827); test: ATG_THRa1_TRANS: Attagene TRANS-FACTORIAL HepG2 Assay for human Thyroid Receptor alpha (THRa1) (AID 2283014)
human Thyroid Receptor alpha (THRa1), THRA (gene 7067), sequence (P10827 whole entry, looked up, the tested form may be a part): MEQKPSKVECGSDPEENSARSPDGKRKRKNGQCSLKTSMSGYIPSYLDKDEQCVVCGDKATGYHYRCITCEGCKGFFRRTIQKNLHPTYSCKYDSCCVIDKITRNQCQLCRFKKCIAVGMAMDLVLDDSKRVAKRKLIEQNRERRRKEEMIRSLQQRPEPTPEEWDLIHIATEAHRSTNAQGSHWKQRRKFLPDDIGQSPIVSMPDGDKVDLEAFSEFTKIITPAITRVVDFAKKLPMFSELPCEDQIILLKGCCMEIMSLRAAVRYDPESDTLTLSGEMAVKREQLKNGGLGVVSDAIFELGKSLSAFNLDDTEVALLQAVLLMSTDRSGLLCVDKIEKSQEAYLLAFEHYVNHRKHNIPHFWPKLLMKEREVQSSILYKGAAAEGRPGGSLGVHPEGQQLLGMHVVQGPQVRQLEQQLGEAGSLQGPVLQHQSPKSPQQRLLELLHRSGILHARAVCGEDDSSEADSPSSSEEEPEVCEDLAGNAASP
Outline: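 HepG2 cells transiently transfected with multiplexed GAL4-UAS reporter units for exogenous chimeric THRa1-Gal4; reporter mRNA measured 24 h after dosing by RT-PCR, 6-FAM labelling, HpaI digestion and capillary electrophoresis. Gain-of-signal fitted versus DMSO baseline.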

[10] = TOX21_p53_BLA_p4_viability: Viability Assessment in the Tox21 HCT-116 p53 Agonism Beta-lactamase Assay, Phase 4 (AID 2283597);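 also: hits lower the luminescence signal meaning cytotoxicity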
Outline: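 Cytotoxicity was inferred from loss of CellTiter-Glo luminescence. HCT116 cells had been dosed with compounds after 5 h plating, incubated 16 h at 37C and 5% CO2, and exposed to the CCF4-AM substrate for 2 h.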

[11] = TOX21_p53_BLA_p5_viability: Viability Assessment in the Tox21 HCT-116 p53 Agonism Beta-lactamase Assay, Phase 5 (AID 2283600)
Outline: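 Luciferase-coupled ATP quantitation of cells treated for 16 h (37C, 5% CO2) with test chemicals delivered in DMSO via a 217-fold dilution; 4000 cells/well; reagent incubated 30 min at room temperature before luminescence reading.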

[12] = target: Retinoic acid receptor alpha (Homo sapiens) (UniProt P10276); test: ATG_DR5_RAR_CIS: Attagene CIS-FACTORIAL HepG2 Assay for human Retinoic Acid Receptor Alpha (RARE), DR5 submotif (AID 2282934; active = hit-call score of the fitted dose curve at least 0.9, where 1 is the maximum; inactive = score below 0.9); settings: HepG2 Attagene cis-factorial RARE DR5 reporter, mRNA; actives raise or lower the signal
Retinoic acid receptor alpha (Homo sapiens), sequence (P10276 whole entry, looked up): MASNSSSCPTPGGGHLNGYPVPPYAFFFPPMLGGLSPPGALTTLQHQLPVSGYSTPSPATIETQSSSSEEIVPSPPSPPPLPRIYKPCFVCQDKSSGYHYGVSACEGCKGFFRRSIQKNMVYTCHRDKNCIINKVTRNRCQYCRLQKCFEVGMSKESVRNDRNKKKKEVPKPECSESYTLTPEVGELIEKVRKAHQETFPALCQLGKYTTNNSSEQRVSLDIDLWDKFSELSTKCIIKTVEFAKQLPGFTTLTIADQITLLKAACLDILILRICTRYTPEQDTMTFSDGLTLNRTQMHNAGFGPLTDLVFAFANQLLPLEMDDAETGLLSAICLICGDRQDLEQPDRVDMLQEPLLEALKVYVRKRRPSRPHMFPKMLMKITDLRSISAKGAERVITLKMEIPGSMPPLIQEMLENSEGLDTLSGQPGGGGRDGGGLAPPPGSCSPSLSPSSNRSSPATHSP
Outline: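 Transient MRTU transfection of HepG2; 24 h compound treatment; TriZol RNA, oligo(dT) RT, PCR, FAM labelling, capillary electrophoresis. Bidirectional fit vs DMSO. Endogenous TF activity at DR5 RARE.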

[13] = target: Oxysterols receptor LXR-alpha (Homo sapiens) (UniProt Q13133); test: ATG_LXRa_TRANS: Attagene TRANS-FACTORIAL HepG2 Assay for human Liver X Receptor alpha (LXRa) (AID 2282980); settings: HepG2 Attagene TRANS reporter, LXRa transactivation
Oxysterols receptor LXR-alpha (Homo sapiens), sequence (Q13133 whole entry, looked up, the tested form may be a part): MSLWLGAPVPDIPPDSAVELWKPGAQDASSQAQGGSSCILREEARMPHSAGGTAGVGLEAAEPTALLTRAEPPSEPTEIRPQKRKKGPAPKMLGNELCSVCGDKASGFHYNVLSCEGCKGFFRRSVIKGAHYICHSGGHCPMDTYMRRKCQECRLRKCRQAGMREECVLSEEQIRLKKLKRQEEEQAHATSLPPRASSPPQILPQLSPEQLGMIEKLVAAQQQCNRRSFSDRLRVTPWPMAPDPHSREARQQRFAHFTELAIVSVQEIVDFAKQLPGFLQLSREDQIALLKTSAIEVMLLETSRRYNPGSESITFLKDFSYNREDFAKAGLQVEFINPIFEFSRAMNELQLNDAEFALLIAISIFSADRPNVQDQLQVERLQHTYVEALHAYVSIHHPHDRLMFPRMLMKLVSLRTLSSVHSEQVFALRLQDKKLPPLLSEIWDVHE
Outline: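 HepG2 cells were transiently transfected with multiplexed reporter units driven by chimeric LXRa–GAL4 fusion proteins, then dosed for 24 h. Reporter mRNA was quantified by RT-PCR, fluorescent labelling and capillary electrophoresis; gain of signal fitted against DMSO baseline.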

[14] = target: Oxysterols receptor LXR-beta (Homo sapiens) (UniProt P55055); test: ATG_LXRb_TRANS: Attagene TRANS-FACTORIAL HepG2 Assay for human Liver X Receptor beta (LXRb) (AID 2282981); settings: HepG2 Attagene TRANS GAL4-LXRb reporter, mRNA
Oxysterols receptor LXR-beta (Homo sapiens), sequence (P55055 whole entry, looked up, the tested form may be a part): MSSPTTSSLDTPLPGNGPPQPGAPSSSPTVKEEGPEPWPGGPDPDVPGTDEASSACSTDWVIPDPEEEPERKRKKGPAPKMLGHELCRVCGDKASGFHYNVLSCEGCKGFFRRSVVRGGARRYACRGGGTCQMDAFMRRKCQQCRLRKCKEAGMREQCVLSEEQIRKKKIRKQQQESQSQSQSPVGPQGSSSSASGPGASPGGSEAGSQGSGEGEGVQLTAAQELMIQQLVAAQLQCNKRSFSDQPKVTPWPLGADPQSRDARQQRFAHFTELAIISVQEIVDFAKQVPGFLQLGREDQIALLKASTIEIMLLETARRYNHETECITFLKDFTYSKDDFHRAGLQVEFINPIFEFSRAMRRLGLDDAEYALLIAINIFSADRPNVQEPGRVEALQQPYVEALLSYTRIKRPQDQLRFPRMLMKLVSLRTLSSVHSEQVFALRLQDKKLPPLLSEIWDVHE
Outline: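 After 24 h chemical treatment of transfected HepG2 cells carrying exogenous NR-Gal4 chimeras, reporter mRNA was quantified by fluorescent RT-PCR and capillary electrophoresis; activity taken as increase over DMSO controls.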

[15] = target: Hepatocyte nuclear factor 4-alpha (Homo sapiens) (UniProt P41235); test: ATG_HNF4a_TRANS: Attagene TRANS-FACTORIAL HepG2 Assay for human Hepatocyte Nuclear Factor 4 alpha (HNF4a) (AID 2282982); settings: HepG2 HNF4a transactivation reporter, mRNA readout
Outline: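 Activity of an exogenous HNF4a–Gal4 fusion scored as induced GAL4-UAS reporter transcripts after 24 h chemical exposure of transfected human HepG2 cells. Read-out via RT-PCR with 6-FAM labelling and capillary electrophoresis; rise over DMSO baseline.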

[16] = target: human RAR-related Orphan Receptor beta (RORb), RORB (gene 6096) (UniProt Q92753); test: ATG_RORb_TRANS: Attagene TRANS-FACTORIAL HepG2 Assay for human RAR-related Orphan Receptor beta (RORb) (AID 2283010);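 as to AC50: potency for increased reporter mRNA meaning activation of RORb-Gal4 chimera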
human RAR-related Orphan Receptor beta (RORb), RORB (gene 6096), sequence (Q92753 whole entry, looked up, the tested form may be a part): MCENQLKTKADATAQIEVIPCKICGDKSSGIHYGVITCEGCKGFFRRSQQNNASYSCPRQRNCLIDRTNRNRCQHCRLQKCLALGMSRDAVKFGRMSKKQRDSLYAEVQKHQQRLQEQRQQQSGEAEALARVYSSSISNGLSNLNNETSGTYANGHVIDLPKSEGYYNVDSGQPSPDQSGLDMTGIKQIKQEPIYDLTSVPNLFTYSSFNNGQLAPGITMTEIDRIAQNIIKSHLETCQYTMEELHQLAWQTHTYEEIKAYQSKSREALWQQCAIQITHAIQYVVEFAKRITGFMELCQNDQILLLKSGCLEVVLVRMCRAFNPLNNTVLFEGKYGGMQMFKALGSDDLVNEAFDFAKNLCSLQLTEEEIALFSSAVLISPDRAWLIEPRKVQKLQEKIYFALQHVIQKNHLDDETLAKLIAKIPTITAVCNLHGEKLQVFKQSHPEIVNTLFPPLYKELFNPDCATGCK
Outline: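 Read-out is reporter mRNA induction, quantified by RT-PCR with fluorescent capillary electrophoresis, 24 h post-dose in transiently transfected HepG2 expressing exogenous NR-Gal4 chimera. Activity fitted upward versus DMSO.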

[17] = TOX21_p53_BLA_p3_viability: Viability Assessment in the Tox21 HCT-116 p53 Agonism Beta-lactamase Assay, Phase 3 (AID 2283593);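 also: cells exposed to compound for 16 h before reading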
Outline: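 Cellular ATP was quantified by CellTiter-Glo luminescence, read after 30 min at room temperature. Beforehand, HCT116 cells (4000/well) received compound 5 h post-seeding, 217-fold diluted from DMSO, then incubated 16 h at 37C.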

[18] = ACEA_ER_AUC_viability: ACEA Biosciences xCELLigence Real-Time Cell Analysis on Estrogen Receptor Agonism for Viability (AID 2283782);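 also: hit means loss of impedance signal meaning reduced cell growth or viability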
Outline: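 Viability endpoint: reduced impedance area under the curve relative to DMSO, recorded by real-time electrode sensing over ~80 h of continuous exposure. Duplicate plates of T47D in hormone-depleted medium; eight concentrations, 1:4 dilutions, 100 uM maximum.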

[19] = target: human Peroxisome Proliferator-activated Receptor alpha (PPARa), PPARA (gene 5465) (UniProt Q07869); test: ATG_PPARa_TRANS: Attagene TRANS-FACTORIAL HepG2 Assay for human Peroxisome Proliferator-activated Receptor alpha (PPARa) (AID 2283001);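 as to AC50: potency for gain of reporter signal over DMSO so agonist or activator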
human Peroxisome Proliferator-activated Receptor alpha (PPARa), PPARA (gene 5465), sequence (Q07869 whole entry, looked up, the tested form may be a part): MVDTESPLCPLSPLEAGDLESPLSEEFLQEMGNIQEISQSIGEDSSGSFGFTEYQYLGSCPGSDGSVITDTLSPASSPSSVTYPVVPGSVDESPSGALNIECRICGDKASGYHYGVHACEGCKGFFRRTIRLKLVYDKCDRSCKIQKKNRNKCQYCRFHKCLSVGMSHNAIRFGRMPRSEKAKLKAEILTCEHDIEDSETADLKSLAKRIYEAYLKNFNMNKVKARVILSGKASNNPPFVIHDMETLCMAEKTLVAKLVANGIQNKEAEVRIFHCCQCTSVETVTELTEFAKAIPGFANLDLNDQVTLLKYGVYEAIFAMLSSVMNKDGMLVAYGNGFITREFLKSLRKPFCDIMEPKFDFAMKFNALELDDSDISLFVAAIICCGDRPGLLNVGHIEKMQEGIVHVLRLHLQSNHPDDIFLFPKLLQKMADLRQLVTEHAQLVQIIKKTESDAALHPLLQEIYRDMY
Outline: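 Reporter transcripts quantified by RT-PCR plus capillary electrophoresis after 24 h treatment, fitted upward relative to DMSO. Cells: human HepG2 transiently carrying multiple GAL4-UAS reporter units driven by NR-Gal4 chimeras.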

[20] = TOX21_p53_BLA_p2_viability: Viability Assessment in the Tox21 HCT-116 p53 Agonism Beta-lactamase Assay, Phase 2 (AID 2283591);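 also: compound exposure lasted 16 h at 37 °C; actives lower the ATP signal meaning cytotoxicity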
Outline: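 Cytotoxicity readout: CellTiter-Glo ATP luminescence, 30 min at room temperature, after the beta-lactamase read. Cells were HCT116 exposed 16 h at 37C to compounds pin-transferred at 217-fold dilution from DMSO stocks.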

Measured: AC50

CC(C)(C)C(O)C(Oc1ccc(-c2ccccc2)cc1)n1cncn1 (centres undefined)
inactive: [2] | [3] | [4] | [5] | [6] | [7]
active: [1] 55.2 µM

CC(C)[C@@H](C(=O)O[C@@H](C#N)c1cccc(Oc2ccccc2)c1)c1ccc(Cl)cc1
inactive: [8] | [3] | [4] | [5] | [9] | [10] | [11] | [7]

Nc1ccc([N+](=O)[O-])cc1N
active: [18] 50 µM
not listed: [1] | [2] | [7] | [8] | [9] | [19] | [20]
inactive: all other assays above

C[C@]12CC[C@H](O)C[C@H]1CC[C@@H]1[C@@H]2C[C@@H](O)[C@]2(C)[C@@H](C3=CC(=O)OC3)CC[C@]12O
inactive: [1] | [13] | [14] | [15] | [4] | [5] | [9] | [6]
active: [19] 1.78 µM | [16] 1.29 µM | [18] 1.75 µM

CC(C)C(=O)Cl
inactive: [1] | [2] | [19] | [4] | [5] | [6] | [18]

C=CCO
inactive: [2] | [19] | [4] | [17] | [11]

CNC(=N[N+](=O)[O-])NCC1CCOC1 (centres undefined)
inactive: [1] | [2] | [3] | [16] | [10] | [7]

CCCCOC(=O)CCC(=O)OCCCC
inactive: [12] | [8] | [3] | [19] | [4] | [16] | [5] | [9] | [20]

CC1CCCC1.[C-]#[O+].[C-]#[O+].[C-]#[O+].[Mn]
inactive: [12] | [8] | [2] | [14] | [19] | [5] | [9] | [6] | [17] | [10]

O=[N+]([O-])c1cc([N+](=O)[O-])c2ccccc2c1
inactive: [12] | [13] | [14] | [19] | [5] | [9] | [6] | [20] | [17] | [10] | [11]

O=c1c2ccccc2c(=O)c2c1cc(Cl)c1[nH]c3c([nH]c12)c(Cl)cc1c(=O)c2ccccc2c(=O)c13
inactive: [1] | [8] | [15] | [19] | [4] | [16] | [17] | [10] | [11]
active: [5] 138 µM | [18] 6.28 µM

O=C(CCl)c1ccccc1
active: [19] 50.2 µM | [5] 33.4 µM | [9] 55.9 µM | [18] 10.9 µM
not listed: [1] | [3] | [6] | [8]
inactive: all other assays above

C[N+](=O)[O-]
inactive: [3] | [13] | [14] | [15] | [19] | [4] | [9] | [20] | [10] | [11]
